In PubChem BioAssay (EPA / NIEHS):
Where “and” joins values, the source holds several entries; their conditions need not be identical. Identical values can stand only once. Results filed as inconclusive are left out. More than one record can exist for a structure, and the calls need not agree. Calls of active or inactive are those of the source. How the source made its calls, unless noted: active means hit-call score of the fitted dose curve at least 0.9, where 1 is the maximum; inconclusive means response in the unintended direction; inactive means score below 0.9.

Columns and labels:
[1] = read-out: Transforming Growth Factor (TGFA), TGFA (gene 7039); experiment: LTEA_HepaRG_TGFA: Life Technologies and Expression Analysis (LTEA) Assay for Transforming Growth Factor (TGFA) using HepaRG (AID 2283532; active means hit-call score of the fitted dose curve at least 0.9, where 1 is the maximum; inactive means score below 0.9); settings: mRNA level, 48 h; actives raise or lower the signal
Summary of the method: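 Differentiated human HepaRG cells, plated 48 h then switched to serum-free induction medium, were exposed in duplicate for 48 h to 8-point half-log series from 100 uM in 0.5% DMSO. TGFA mRNA measured by qRT-PCR, normalized to ACTB/GAPDH/POLR2A, bidirectional fit versus DMSO.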

[2] = read-out: Transforming Growth Factor (TGFB1), TGFB1 (gene 7040); experiment: LTEA_HepaRG_TGFB1: Life Technologies and Expression Analysis (LTEA) Assay for Transforming Growth Factor (TGFB1) Transporter using HepaRG (AID 2283533; active means hit-call score of the fitted dose curve at least 0.9, where 1 is the maximum; inactive means score below 0.9); settings: mRNA level, 48 h; actives raise or lower the signal
Summary of the method: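 TGFB1 transcript measured by qRT-PCR with normalisation to three housekeeping genes (ACTB, GAPDH, POLR2A); human HepaRG line treated in duplicate for 48 hr with an 8-point series topping at 100 uM, 0.5% DMSO vehicle, bidirectionally fitted.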

[3] = read-out: TIMP1, TIMP1 (gene 7076); experiment: LTEA_HepaRG_TIMP1: Life Technologies and Expression Analysis (LTEA) Assay for TIMP1 using HepaRG (AID 2283534; active means hit-call score of the fitted dose curve at least 0.9, where 1 is the maximum; inactive means score below 0.9); settings: mRNA level, 48 h; actives raise or lower the signal
Summary of the method: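 Bidirectional change in TIMP1 transcript versus 0.5% DMSO, measured by TaqMan qRT-PCR with three housekeeping genes for normalization. HepaRG human liver cells dosed 48 h in duplicate, top concentration 100 uM with half-log dilutions.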

[4] = read-out: Tumor necrosis factor receptor 1 (TNFRSF1A), TNFRSF1A (gene 7132); experiment: LTEA_HepaRG_TNFRSF1A: Life Technologies and Expression Analysis (LTEA) Assay for Tumor necrosis factor receptor 1 (TNFRSF1A) using HepaRG (AID 2283535; active means hit-call score of the fitted dose curve at least 0.9, where 1 is the maximum; inactive means score below 0.9); settings: mRNA level, 48 h; actives raise or lower the signal
Summary of the method: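 mRNA measured by qRT-PCR (TaqMan, Fluidigm arrays) against ACTB/GAPDH/POLR2A housekeepers after 48 h chemical exposure of HepaRG cells. Top concentration 100 uM, half-log 8-point series, duplicates; vehicle 0.5% DMSO, both fit directions.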

[5] = read-out: Thyroid Hormone Responsive (THRSP), THRSP (gene 7069); experiment: LTEA_HepaRG_THRSP: Life Technologies and Expression Analysis (LTEA) Assay for Thyroid Hormone Responsive (THRSP) using HepaRG (AID 2283536; active means hit-call score of the fitted dose curve at least 0.9, where 1 is the maximum; inactive means score below 0.9); settings: mRNA level, 48 h; actives raise or lower the signal
Summary of the method: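 Differentiated human HepaRG cells were exposed in duplicate for 48 h in serum-free induction medium to eight concentrations (top 100 uM, half-log steps, 0.5% DMSO). Expression was quantified by TaqMan qRT-PCR, normalized to ACTB, GAPDH and POLR2A, with bidirectional fitting against DMSO.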

[6] = read-out: Cellular tumor antigen p53 (Homo sapiens) (UniProt P04637); experiment: LTEA_HepaRG_TP53: Life Technologies and Expression Analysis (LTEA) Assay for Tumor Protein P53 (TP53) using HepaRG (AID 2283537; active means hit-call score of the fitted dose curve at least 0.9, where 1 is the maximum; inactive means score below 0.9); settings: mRNA level, 48 h; actives raise or lower the signal
Summary of the method: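 TP53 transcript measured by qRT-PCR, normalized to three housekeeping genes, after 48 h treatment of human HepaRG cultures with chemicals from 100 uM downward in half-log steps (0.5% DMSO vehicle, serum-free induction medium). Up- or down-regulation fitted against DMSO.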

[7] = read-out: UDP glucuronosyltransferase (UGT1A1), UGT1A1 (gene 54658); experiment: LTEA_HepaRG_UGT1A1: Life Technologies and Expression Analysis (LTEA) Assay for UDP glucuronosyltransferase (UGT1A1) using HepaRG (AID 2283538; active means hit-call score of the fitted dose curve at least 0.9, where 1 is the maximum; inactive means score below 0.9); settings: mRNA level, 48 h; actives raise or lower the signal
Summary of the method: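 Human liver HepaRG cultures receive test chemical for 48 h, up to 100 uM in 0.5% DMSO, with phenobarbital induction controls. UGT1A1 mRNA is measured by qRT-PCR and normalized to ACTB, GAPDH and POLR2A.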

[8] = read-out: UDP glucuronosyltransferase (UGT1A6), UGT1A6 (gene 54578); experiment: LTEA_HepaRG_UGT1A6: Life Technologies and Expression Analysis (LTEA) Assay for UDP glucuronosyltransferase (UGT1A6) using HepaRG (AID 2283539; active means hit-call score of the fitted dose curve at least 0.9, where 1 is the maximum; inactive means score below 0.9); settings: mRNA level, 48 h; actives raise or lower the signal
Summary of the method: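 Expression was quantified by TaqMan qRT-PCR on Fluidigm arrays with ACTB/GAPDH/POLR2A normalization and bidirectional fitting against 0.5% DMSO. HepaRG cells (~100,000/well) were treated in duplicate for 48 h at eight half-log concentrations up to 100 uM in serum-free induction medium.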

[9] = read-out: X-box binding protein 1 (XBP1), XBP1 (gene 7494); experiment: LTEA_HepaRG_XBP1: Life Technologies and Expression Analysis (LTEA) Assay for X-box binding protein 1 (XBP1) using HepaRG (AID 2283540; active means hit-call score of the fitted dose curve at least 0.9, where 1 is the maximum; inactive means score below 0.9); settings: mRNA level, 48 h; actives raise or lower the signal
Summary of the method: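 XBP1 transcript by qRT-PCR (housekeeping-normalized: ACTB, GAPDH, POLR2A) after 48 h chemical treatment of HepaRG cells, 8-point half-log series topping at 100 uM, vehicle 0.5% DMSO. Gain and loss of signal fitted relative to DMSO.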

[10] = LTEA_HepaRG_LDH_cytotoxicity: Cytotoxicity Assessment in the Life Technologies and Expression Analysis (LTEA) Assay (AID 2283563);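 on AC50: LDH activity released into spent culture medium as a marker of cell death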
Summary of the method: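 LDH release into culture medium read after 48 h chemical treatment of HepaRG cells. Duplicate wells, eight-point half-log series topping at 100 uM, 0.5% DMSO vehicle and baseline.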

[11] = ATG_XTT_Cytotoxicity: Cytotoxicity Assessment in the Attagene TRANS-FACTORIAL HepG2 Assay (AID 2283584);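 on AC50: cells exposed to compound for 24 h before reading; active means loss of viability signal versus DMSO baseline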
Summary of the method: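 Viability endpoint from XTT after 24 h chemical exposure of reporter-transfected human HepG2 liver cells; signal loss fitted relative to DMSO negative control.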

[12] = TOX21_p53_BLA_p2_viability: Viability Assessment in the Tox21 HCT-116 p53 Agonism Beta-lactamase Assay, Phase 2 (AID 2283591);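 further: compound exposure lasted 16 h at 37 °C; actives lower the ATP signal meaning cytotoxicity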
Summary of the method: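 HCT-116 p53-bla cells (4000/well) rested 5 h at 37C, then received compounds in DMSO (217-fold dilution) for 16 h at 37C, 5% CO2. After the CCF4 read, CellTiter-Glo was added; ATP luminescence was read after 30 min at room temperature.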

[13] = molecular target: Cellular tumor antigen p53 (Homo sapiens) (UniProt P04637); experiment: TOX21_p53_BLA_p2_ratio: Tox21 HCT-116 p53 Agonism Beta-lactamase Assay, Ratio, Phase 2 (AID 2283592)
Summary of the method: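 Gain-of-signal p53 agonism was scored from the beta-lactamase FRET ratio (460/530 nm, 405 nm excitation) in HCT116 cells treated 16 h at 37C, 5% CO2, with DMSO serving as negative control and baseline.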

[14] = molecular target: Cellular tumor antigen p53 (Homo sapiens) (UniProt P04637); experiment: TOX21_p53_BLA_p3_ratio: Tox21 HCT-116 p53 Agonism Beta-lactamase Assay, Ratio, Phase 3 (AID 2283596)
Summary of the method: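 HCT116 p53-bla cells (4000/well) given compound in DMSO (217-fold dilution) after 5 h, incubated 16 h at 37C. CCF4-AM substrate 2 h at room temperature; 460/530 nm emission ratio, gain fitted against DMSO.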

[15] = TOX21_p53_BLA_p4_viability: Viability Assessment in the Tox21 HCT-116 p53 Agonism Beta-lactamase Assay, Phase 4 (AID 2283597);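 further: hits lower the luminescence signal meaning cytotoxicity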
Summary of the method: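 Following a 16 h exposure at 37C, the treated HCT116 wells were first read for the FRET ratio. They were then lysed with CellTiter-Glo, and ATP luminescence was recorded after 30 min at room temperature.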

[16] = molecular target: Cellular tumor antigen p53 (Homo sapiens) (UniProt P04637); experiment: TOX21_p53_BLA_p5_ratio: Tox21 HCT-116 p53 Agonism Beta-lactamase Assay, Ratio, Phase 5 (AID 2283599)
Summary of the method: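 HCT-116 cells carrying a p53-inducible beta-lactamase reporter were seeded at 4000 cells/well and dosed after 5 h with compound in DMSO (217-fold dilution). After 16 h at 37C, CCF4-AM substrate was added for 2 h, and the 460/530 nm emission ratio was scored as gain-of-signal versus DMSO.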

[17] = TOX21_p53_BLA_p5_viability: Viability Assessment in the Tox21 HCT-116 p53 Agonism Beta-lactamase Assay, Phase 5 (AID 2283600)
Summary of the method: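 After the 460/530 nm beta-lactamase measurement, the wells received an ATP-detection luciferase reagent; signal was read 30 min later at RT. Compound treatment lasted 16 h on cells pre-incubated 5 h post-seeding.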

[18] = molecular target: Cellular tumor antigen p53 (Homo sapiens) (UniProt P04637); experiment: TOX21_p53_BLA_p4_ratio: Tox21 HCT-116 p53 Agonism Beta-lactamase Assay, Ratio, Phase 4 (AID 2283601)
Summary of the method: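 HCT116 cells carrying an inducible beta-lactamase reporter were plated at 4000 cells/well, rested 5 h, then exposed to compounds in DMSO (217-fold dilution) for 16 h at 37C. CCF4-AM substrate was loaded 2 h at room temperature; 460/530 nm emission ratio scored gain-of-signal versus DMSO.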

[19] = Tanguay_ZF_120hpf_MORT_legacy: (Legacy) Oregon State University Tanguay Lab 120 Hour Post-fertilization zebrafish Assay for Mortality (AID 2283633);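 on AC50: fitted as increase in binary mortality versus DMSO negative control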
Summary of the method: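 Static waterborne exposure from 6 to 120 hpf at 28C of single dechorionated wild-type (5D) embryos per well, 0.64% DMSO final. Death recorded present/absent by brightfield at 24 and 120 hpf.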

[20] = TOX21_p53_BLA_p3_viability: Viability Assessment in the Tox21 HCT-116 p53 Agonism Beta-lactamase Assay, Phase 3 (AID 2283593);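 further: cells exposed to compound for 16 h before reading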
Summary of the method: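 HCT-116 cells (4000/well) rested 5 h at 37C, then got DMSO compounds by pin tool (217-fold dilution) for 16 h at 37C, 5% CO2. After the bla read, CellTiter-Glo was added and luminescence read at 30 min, room temperature.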

Measured: AC50

Cellular tumor antigen p53 (Homo sapiens), sequence (P04637 whole entry, looked up): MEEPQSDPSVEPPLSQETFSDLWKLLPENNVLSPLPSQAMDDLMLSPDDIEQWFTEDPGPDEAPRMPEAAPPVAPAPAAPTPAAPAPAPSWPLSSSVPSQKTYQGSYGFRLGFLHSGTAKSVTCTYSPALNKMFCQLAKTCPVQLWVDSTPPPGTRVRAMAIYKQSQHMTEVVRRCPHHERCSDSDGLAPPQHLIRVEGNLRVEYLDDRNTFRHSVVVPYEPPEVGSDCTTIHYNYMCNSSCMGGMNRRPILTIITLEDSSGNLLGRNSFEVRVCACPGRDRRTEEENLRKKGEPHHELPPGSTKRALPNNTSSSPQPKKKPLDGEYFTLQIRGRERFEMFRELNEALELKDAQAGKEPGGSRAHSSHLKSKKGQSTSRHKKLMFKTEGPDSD

CCCCCCCCCCCC[N+](C)(C)C
active: [1] 77 µM | [2] 50 µM | [3] 83.4 µM | [6] 81.9 µM | [7] 88.3 µM | [8] 89.9 µM | [10] 90.4 µM | [12] 85.2 µM and 79.6 µM and 73.5 µM | [13] 14.7 µM and 14.2 µM and 14.1 µM | [14] 21 µM and 16 µM and 46.1 µM | [15] 83.2 µM and 46 µM and 46.1 µM | [16] 33.3 µM | [18] 37.4 µM and 17.3 µM and 46.4 µM
inactive: [4] | [5] | [9] | [11] | [16] | [17] | [19]

CCN(Cc1cccc(S(=O)(=O)O)c1)c1ccc(C(=C2C=CC(=[N+](CC)Cc3cccc(S(=O)(=O)O)c3)C=C2)c2ccccc2S(=O)(=O)[O-])cc1
active: [12] 19.4 µM | [15] 35.5 µM
not listed: [18] | [20]
inactive: all other assays above

CCCCCCCC[Si](OCC)(OCC)OCC
not listed: [15] | [17]
inactive: all other assays above

Cc1cccc2ccccc12
not listed: [18] | [20]
inactive: all other assays above

CCCCCCCCCC(=O)O
not listed: [18]
inactive: all other assays above

O=C(Nc1ccc(Cl)cc1)Nc1ccc(Cl)c(Cl)c1
inactive: [5] | [11] | [12] | [20] | [15] | [16] | [17] | [19]
active: [1] 25.5 µM | [2] 24.4 µM | [3] 16 µM | [4] 13.1 µM | [6] 12.4 µM | [7] 14.9 µM | [8] 13.5 µM | [9] 17.2 µM | [10] 24.9 µM | [13] 3.12 µM and 5.23 µM and 3.82 µM | [14] 5.76 µM and 4.62 µM and 6.38 µM | [16] 6.25 µM and 12.1 µM | [18] 4.01 µM and 4.85 µM and 6.48 µM

OCCO
active: [6] 9.97 µM
not listed: [18]
inactive: all other assays above

CN1C(=O)CC[C@H]1c1cccnc1
not listed: [15] | [16] | [18]
inactive: all other assays above

CCCCOC(=O)CC(CC(=O)OCCCC)(OC(C)=O)C(=O)OCCCC
not listed: [16] | [20]
inactive: all other assays above

Cc1ccc2oc(CN(Cc3ccccc3)C(=O)Nc3c(F)cc(F)cc3F)c(-c3ccc(Cl)cc3)c2c1
active: [6] 44.2 µM
not listed: [18] | [20]
inactive: all other assays above

CN(C)c1ccc(C(=C2C=CC(=[N+](C)C)C=C2)c2ccc(N(C)C)cc2)cc1
active: [2] 68.7 µM | [3] 74.2 µM | [4] 8.56 µM | [5] 2.48 µM | [6] 23.3 µM | [7] 16.8 µM | [8] 10.4 µM | [10] 9.3 µM | [11] 12.3 µM | [12] 23.6 µM and 19.1 µM and 23 µM | [13] 33.6 µM and 32.8 µM and 7.06 µM | [20] 56.6 µM and 17.3 µM and 20.4 µM | [14] 9.02 µM and 31.5 µM and 8.23 µM | [15] 28.8 µM and 20.6 µM and 14.3 µM | [16] 47.3 µM and 34 µM and 25.4 µM | [17] 46.1 µM and 27 µM and 14.5 µM | [19] 0.577 µM
inactive: [1] | [9]
